Screening results from PubChem.
This is a sample that favours compounds with a hit; in the whole collection about 27% have one here.
sEH activator – soluble epoxide hydrolase (human) activation; activation, % at 2 µM; P34913; hit rate 0.04% among 91,000; purified human sEH enzymatic activity, activator screen; in the data active = activation above about 37%
CYP2C19 activ – activators of human cytochrome P450 2C19; activation factor at 5 µM; 96,000 tested, under 10 active; recombinant CYP2C19, luciferin-H EGE luminescence; stronger effect = higher value; 0 = fully inhibited enzyme, 1 = untreated enzyme;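 active = activation factor of at least 2 at 5 µM in the primary screen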;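 note: 0 = wells with 2.5 mM tranylcypromine and 1 = vehicle-only wells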
Target sequence (P33261 whole entry, looked up): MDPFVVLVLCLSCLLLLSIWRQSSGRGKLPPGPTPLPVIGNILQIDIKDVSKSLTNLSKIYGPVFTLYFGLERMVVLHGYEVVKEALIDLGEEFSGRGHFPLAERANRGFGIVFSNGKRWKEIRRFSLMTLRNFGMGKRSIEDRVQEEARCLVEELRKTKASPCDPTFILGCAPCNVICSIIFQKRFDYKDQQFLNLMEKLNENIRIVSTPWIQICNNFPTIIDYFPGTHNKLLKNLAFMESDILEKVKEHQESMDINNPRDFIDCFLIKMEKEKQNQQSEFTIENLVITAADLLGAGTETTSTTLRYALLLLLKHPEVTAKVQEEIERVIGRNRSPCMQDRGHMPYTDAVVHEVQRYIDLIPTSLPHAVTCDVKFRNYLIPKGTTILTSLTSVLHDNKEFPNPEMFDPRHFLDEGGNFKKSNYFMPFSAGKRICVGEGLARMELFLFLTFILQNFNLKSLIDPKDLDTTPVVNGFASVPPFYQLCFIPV
sEH inh – inhibitors of human soluble epoxide hydrolase; hit rate 0.34% among 91,000; inhibition, % at 2 µM; AID 707; recombinant human sEH enzymatic activity assay; in the data active = inhibition above about 80%
CYP2C9 activ – CYP2C9 (human) activation. recombinant CYP2C9, luciferin-H conversion, luminescence; stronger effect = higher value; factor 1 = untreated enzyme, 0 = blocked. hit rate 1.4% among 96,000. P11712. activation factor at 5 µM;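 active = activation factor of 2 or more for CYP2C9 at a 5 µM dose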;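 note: 0 = sulfaphenazole-blocked wells and 1 = vehicle-only wells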
CYP2C19 inhib – human CYP2C19 inhibition. CYP2C19 Supersomes, luciferin-H EGE luminescence, 30 min. inhibition, % at 5 µM. hit rate 21% among 96,000;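 active = CYP2C19 inhibition above a set limit at 5 µM in the primary screen, cut at about 50% in these data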;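 note: plate controls were negative control wells for no effect and 2.5 mM tranylcypromine positive control for full effect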
CYP2C9 inhib – human CYP2C9 inhibition; P11712; CYP2C9 Supersomes, luciferin-H conversion, luminescence; inhibition, % at 5 µM; hit rate 20% among 96,000;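 active = blocking of liver enzyme CYP2C9 beyond about 50% at 5 µM, limit read from the data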
* = called active by the depositor; x = not tested or not shown.

SMILES	sEH activator	CYP2C19 activ	sEH inh	CYP2C9 activ	CYP2C19 inhib	CYP2C9 inhib
CC(=O)c1ccccc1OCCn1nnc(-c2ccc(C)cc2)n1	-4	x	7	x	x	x
COc1ccc(C2SCCN2S(=O)(=O)c2ccc(NC(C)=O)cc2)cc1 (stereo unspecified)	-12	0.5	12	0.6	55*	43
O=C(CC1C(=O)N(c2ccc(Cl)cc2)C(=S)N1CCc1ccncc1)Nc1ccc(F)cc1 (stereo unspecified)	-4	0.2	6	0	85*	95*
COc1ccc(S(=O)(=O)N2Cc3ccccc3CC2C(=O)Nc2nccs2)cc1 (stereo unspecified)	-4	0.1	3	x	93*	x
Cc1ccc(/C=N/NC(=O)c2cc(C)oc2C)o1	-1	0.8	4	1	22	-3
CCOc1ccc(Cc2nc(N)nc(N)n2)cc1	-8	x	7	x	x	x
O=C(Nc1ccccc1N1CCN(C(=O)c2ccccc2)CC1)c1cc2ccccc2o1	-3	0	4	0	97*	96*
CCN(CC)S(=O)(=O)c1cc(NC(=O)COC(=O)CCc2nc3ccccc3s2)ccc1C	-3	0.8	5	1.6	16	-57
O=C(Nc1ccccc1)N(Cc1ccc(Cl)cc1)CC(O)C(F)(F)F (stereo unspecified)	6	0.6	0	0.5	37	53*
Cc1cc(C)c(S(=O)(=O)c2ccccc2)c(OC(=O)c2c(Cl)cccc2Cl)n1	-3	0.6	5	0.6	35	37
CN1/C(=C\C(=O)c2ccco2)C(C)(C)c2ccccc21	23	0.8	-24	0.4	25	56*
O=C(c1ccccc1)N1CCN2C(=O)c3ccccc3C12c1ccc(Cl)cc1 (stereo unspecified)	-4	0.4	5	0.7	63*	31
O=C(NC1CCCCC1)C(c1ccccc1)N(Cc1ccc2c(c1)OCO2)C(=O)c1cnsn1 (stereo unspecified)	4	x	-1	x	x	x
CN=C1SC(CC(=O)Nc2ccc(C(C)=O)cc2)C(=O)N1C (stereo unspecified)	-31	x	34	x	x	x
CCCC12CN(C(=O)c3ccc(OC)cc3)CC(C)(CN(C(=O)c3ccc(OC)cc3)C1)C2=O	9	0.9	-6	1.1	11	-8
O=c1n(Cc2ccc(Cl)cc2)c2sc3c(c2c2ncnn12)CCCC3	-19	0.5	20	0.1	50	85*
CNC(=S)N1N=C(c2ccc(C)cc2)CC1c1ccc(Cl)cc1 (stereo unspecified)	12	0.7	-15	0.1	29	90*
COc1ccc(C(=O)NC(CO)c2nnc(SCc3ccc(Cl)c(Cl)c3)n2C)cc1 (stereo unspecified)	2	0.9	0	0.7	12	29
CCc1nc2c(nnn2Cc2ccc(F)cc2)c(=O)[nH]1	-12	0.1	10	0.9	88*	10
COc1ccc(-c2cc3ccccc3n2CC(O)Cn2nc(C)cc2C)cc1 (stereo unspecified)	x	0	x	0	99*	100*
Cc1cc(NC(=O)CSc2nc3ccccc3c(=O)n2CCCC(=O)NCc2ccccc2)n[nH]1	-43	0.1	42	0.2	87*	78*
CC(C)CNS(=O)(=O)c1ccc2c(c1)OCCO2	-11	0.6	10	0.7	42	31
Cc1cccc(CC2CC(=O)N(c3ccccc3)C2=O)c1 (stereo unspecified)	-18	0.1	22	0.8	88*	23
Cn1c(SCc2ccc(C(=O)Nc3nccs3)cc2)nnc1-c1ccccc1	15	0.7	-12	0.3	32	68*
O=C1Nc2ccccc2OC1CC(=O)N1CCCC1 (stereo unspecified)	x	0.6	x	0.8	45	20
SMILES	sEH activator	CYP2C19 activ	sEH inh	CYP2C9 activ	CYP2C19 inhib	CYP2C9 inhib
COc1ccc(OC)c(S(=O)(=O)N2CCC(C(=O)Nc3cccc(C(F)(F)F)c3)CC2)c1	-40	0.5	40	1.2	48	-21
CCOc1ccc(C(=O)NCC(=O)OCC(=O)Nc2ccccc2OC)cc1	-7	0.5	8	1.2	46	-21
COc1ccccc1N1CCN(C(=O)CSc2nc(C)c(Cc3ccccc3)c(=O)[nH]2)CC1	4	0.8	-1	0.7	23	26
CC1CCCC2(C1)NC(=S)N(c1ccccc1)N2 (stereo unspecified)	-8	0.6	9	0.8	42	21
CCN(CC)CCNc1nc(-c2ccco2)c2c(c1C#N)CC(C)(C)OC2	-5	0.9	5	0.9	13	14
Cc1cc(C(F)F)n2ncc(C(=O)NCc3ccccc3C(F)(F)F)c2n1	5	1.1	-4	1.1	-15	-11
COc1ccc(NC2=NCC(=O)N2c2ccccc2F)cc1	6	0.9	-4	1.2	6	-17
Cc1nc(-c2ccccc2)nc2[nH]c(C(C)C)cc(=O)c12	-5	0.8	9	0.2	15	81*
CC(C)COC(=O)C(C#N)c1nc2ccccc2nc1N1CCN(Cc2ccccc2)CC1 (stereo unspecified)	11	0.9	-6	0.8	7	23
CC(C)NC(=O)c1ccccc1NC(=O)CN(c1ccc2c(c1)OCO2)S(C)(=O)=O	-3	0.5	-2	0.2	45	82*
CC1=CC(c2ccc(Cl)cc2)n2nc(NS(=O)(=O)c3ccc(C)cc3)nc2N1 (stereo unspecified)	25	1.2	-23	0.3	-19	70*
O=C(N/N=C1/CCCc2ccccc21)C(c1ccccc1)c1ccccc1	-9	1.1	9	0.9	-12	7
CCOC(=O)c1oc2ccc(S(=O)(=O)n3nc(-c4ccc(Cl)cc4)cc3N)cc2c1C	x	0.8	x	0	16	99*
CCOC(=O)c1cc2c(C(F)(F)F)cc(-c3cccnc3)nc2o1	6	0.9	-5	0.8	12	17
O=C(Cc1cccs1)Nc1cccc(C(=O)Nc2ccco2)c1	-5	0.5	10	0.2	51*	78*
Cc1cccc(NC(=O)CN(C)S(=O)(=O)c2ccc(Cl)cc2)n1	x	0.7	x	1.3	33	-25
Oc1ccc(Cl)cc1C(C#Cc1ccccc1)N1CCOCC1 (stereo unspecified)	8	0.6	-5	0.5	37	49
O=C(CN1C(=O)CC(c2ccccc2)=Nc2ccccc21)NCc1ccccc1	-4	x	4	x	x	x
CCOC(=O)c1cc(-c2ccc(Cl)cc2)nc2onc(C)c12	12	0.8	-11	0.6	25	41
Cc1nc(Cl)c(C#N)cc1-c1ccccc1	x	0.1	x	0.8	86*	20
COc1ccc2c(c1)c1ncn(Cc3ccco3)c(=O)c1n2C	-2	0.3	2	0.3	75*	72*
CCOCCCNC(=O)C(c1ccc(C)cc1)N(Cc1ccc2c(c1)OCO2)C(=O)CNC(C)=O (stereo unspecified)	4	x	-6	x	x	x
CC(C)CC(=O)N1CCN(C(=O)CCC2CCCC2)CC1	-5	0.8	4	0.9	20	8
CC1(c2ccccc2)NC(=O)N(CC(=O)N2CCOCC2)C1=O (stereo unspecified)	28	0.9	-26	1	13	-1
